Laboratory results reported in PubChem BioAssay (NCI).
Compounds without any hit were thinned out: in the full panel of roughly 83,000, 20% have a hit.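 Treatment: one concentration, 48 hours, 96-well format. Scoring: percent growth, with anything below 10 considered active.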 A number with no mark means an inactive call. Active and inactive are the calls of the source.

Assays:
Assay in all cases: NCI-60 one-dose screen, 48 h (100 = growth as untreated, 0 = no growth, -100 = all killed)
Settings in all cases: 10 µM
[1] = test system: SK-MEL-2 melanoma
[2] = test system: EKVX NSCLC
[3] = test system: SN12C renal
[4] = test system: UO-31 renal
[5] = test system: TK-10 renal
[6] = test system: ACHN renal
[7] = test system: CAKI-1 renal
[8] = test system: A498 renal
[9] = test system: CCRF-CEM leukemia
[10] = test system: MOLT-4 leukemia

With `CCOC(=O)c1c(CSc2ccccc2)n(C)c2cc(CN(C)C)c(O)c(CN(C)C)c12` the growth [1] was 77.5%, the growth [2] was 36.9% and the growth [3] was 27.2%. For the same molecule, the growth [4] was 28%, the growth [5] was 75.9% and the growth [6] was 59%. The growth [7] was 57.8%, the growth [8] was 118% and the growth [9] was 42.7%. It also gave a growth [10] of 49%.
In the case of `O=c1[nH]c2ccc(Cl)cc2cc1CSc1ccc(Nc2nccc(-c3ccc(Cl)cc3)n2)cc1`, the growth [1] is reported as 99.2%, the growth [2] is reported as 82% and the growth [3] is reported as 72.9%. The growth [4] was 90%, the growth [5] was 36.4% and the growth [6] was 83.5%. For the same molecule, the growth [7] was 84.9%, the growth [8] was 118% and the growth [9] was 74.8%. For the same molecule, the growth [10] was 46.4%.
In the case of `CCN1CCN(Cc2ccc(C(=O)Nc3cccc(-c4cn(-c5ccc6oc(=O)ccc6c5)nn4)c3)cc2C(F)(F)F)CC1`, the growth [1] is reported as 66.1%, the growth [2] is reported as -100% (active) and the growth [3] is reported as -100% (active). For the same molecule, the growth [4] was -100% (active), the growth [5] was -100% (active) and the growth [6] was -100% (active). The growth [7] was 8.59% (active), the growth [8] was -100% (active) and the growth [9] was -21% (active). The growth [10] was -29.8% (active).
In the case of `Cc1cc(=O)oc2cc(OCCCCOc3ccc(/C=C/C(=O)Nc4cccc(Cl)c4)cc3)ccc12`, the growth [1] is reported as 86.9%, the growth [2] is reported as 71.3% and the growth [3] is reported as 73.8%. It also gave a growth [4] of 84.9%, a growth [5] of 66.2% and a growth [6] of 81.4%. For the same molecule, the growth [7] was 73.2%, the growth [8] was 80.7% and the growth [9] was 83.4%. It also gave a growth [10] of 80.6%.
For `CN(C)c1ccc(/C=C/C(=O)c2ccc(NC(=O)CN3C(=O)NC(C)(c4ccccc4)C3=O)cc2)cc1` (stereo not given), the growth [1] was 76.5%, the growth [2] was 66.4% and the growth [3] was 73.4%. The growth [4] was 57.7%, the growth [5] was 97.3% and the growth [6] was 59.8%. It also gave a growth [7] of 66.4%, a growth [8] of 85.5% and a growth [9] of 53.1%. It also gave a growth [10] of 36.6%.
`O=C(CSc1nnc(-c2ccc3nc(-c4ccccc4)[nH]c3c2)o1)Nc1ccc(Cl)cc1` was tested, and the growth [1] was 45%, the growth [2] was 48.6% and the growth [3] was 46.1%. It also gave a growth [4] of 40.1%, a growth [5] of 55% and a growth [6] of 29.5%. The growth [7] was 30.5%, the growth [8] was 101% and the growth [9] was 13.7%. The growth [10] was 7.63% (active).
With `COc1ccc(/C=C/C(=O)c2ccc(N3CCN(C)CC3)cc2)c(C(F)(F)F)c1` the growth [1] was 94.6%, the growth [2] was 49% and the growth [3] was 42.5%. The growth [4] was 44.2%, the growth [5] was 71.7% and the growth [6] was 55.6%. For the same molecule, the growth [7] was 41.4%, the growth [8] was 59.5% and the growth [9] was 27.3%. The growth [10] was 10.8%.
With `Clc1ccc(/C=N/Nc2ncnc3sc4c(c23)CCN(Cc2ccccc2)C4)cc1` the growth [1] was 93.5%, the growth [2] was 56.7% and the growth [3] was -62.4% (active). The growth [4] was 22.1%, the growth [5] was -76.1% (active) and the growth [6] was 27.4%. For the same molecule, the growth [7] was 34.5%, the growth [8] was -32.2% (active) and the growth [9] was -24.2% (active). For the same molecule, the growth [10] was 4.13% (active).
`COc1cc(/C=C/C(=O)c2ccc(NC(=O)CSc3nnc(-c4c[nH]c5ccccc45)n3-c3ccccc3)cc2)cc(OC)c1OC` gave a growth [1] of 99.9%, a growth [2] of 90.6% and a growth [3] of 74.2%. The growth [4] was 75%, the growth [5] was 117% and the growth [6] was 89.3%. For the same molecule, the growth [7] was 95.7%, the growth [8] was 138% and the growth [9] was 60.5%. For the same molecule, the growth [10] was 41.5%.
`N#C/C(=C\c1ccc(N(c2ccccc2)c2ccccc2)cc1)C(N)=O` was tested, and the growth [1] was 23.5%, the growth [2] was 90.2% and the growth [3] was 90.5%. The growth [4] was 49.9%, the growth [5] was -37.7% (active) and the growth [6] was 88%. For the same molecule, the growth [7] was -24% (active), the growth [8] was -99.8% (active) and the growth [9] was 59.9%. The growth [10] was 56%.
Work on `CC1(c2ccccc2)NC(=O)N(CC(=O)Nc2ccc(C(=O)/C=C/C=C/c3ccccc3)cc2)C1=O` (stereo not given) yielded a growth [1] of 90%, a growth [2] of 71.6% and a growth [3] of 66.9%. The growth [4] was 54.9%, the growth [5] was 84.6% and the growth [6] was 48.4%. For the same molecule, the growth [7] was 63.2%, the growth [8] was 70.6% and the growth [9] was 32.4%. For the same molecule, the growth [10] was 18.6%.
For `COc1ccc(-c2ccc(SCC(=O)Nc3ccc(C#N)cc3)nn2)cc1`, the growth [1] was 114%, the growth [2] was 95.1% and the growth [3] was 95%. The growth [4] was 75.4%, the growth [5] was 108% and the growth [6] was 80.1%. For the same molecule, the growth [7] was 81.4%, the growth [8] was 124% and the growth [9] was 95.9%. The growth [10] was 94.4%.
`CN1CCN(c2ccc(C(=O)/C=C/c3ccc(C#N)cc3)cc2)CC1` showed a growth [1] of 104%, a growth [2] of 82% and a growth [3] of 73.8%. The growth [4] was 61.8%, the growth [5] was 102% and the growth [6] was 83.5%. It also gave a growth [7] of 63.8%, a growth [8] of 103% and a growth [9] of 65.9%. It also gave a growth [10] of 90.5%.
In the case of `CCOc1ccc(/C=N/NC(=O)Cn2nc(Cc3ccc([N+](=O)[O-])cc3)c3onc(C)c3c2=O)cc1`, the growth [1] is reported as 51.9%, the growth [2] is reported as 16.3% and the growth [3] is reported as 11.2%. For the same molecule, the growth [4] was -48.1% (active), the growth [5] was -12.2% (active) and the growth [6] was -68% (active). The growth [7] was -9.88% (active), the growth [8] was 45.1% and the growth [9] was 89.3%. The growth [10] was 75.7%.
Work on `COC1=C[C@@]23CCC(=O)N2CCc2cc4c(cc2[C@H]3[C@H]1OC(=O)C(C)(C)O)OCO4` yielded a growth [1] of 104%, a growth [2] of 97.2% and a growth [3] of 96.5%. It also gave a growth [4] of 87.5%, a growth [5] of 97.7% and a growth [6] of 103%. For the same molecule, the growth [7] was 95.6%, the growth [8] was 108% and the growth [9] was 99.3%. It also gave a growth [10] of 86.7%.
For `CC1=C(c2cc(-c3ccc(Cl)cc3)c(C#N)c(N)n2)C(c2ccccc2)NC(=S)N1` (stereo not given), the growth [1] was 98.6%, the growth [2] was 98.6% and the growth [3] was 62.2%. For the same molecule, the growth [4] was 63.5%, the growth [5] was 114% and the growth [6] was 19.6%. For the same molecule, the growth [7] was 72.3%, the growth [8] was 137% and the growth [9] was 7.65% (active). The growth [10] was 6.11% (active).
`CC(=O)Oc1ccccc1C(=O)Oc1ccc(C(=O)/C=C/c2ccncc2)cc1` showed a growth [1] of 108%, a growth [2] of 80.6% and a growth [3] of 18.6%. The growth [4] was 38.7%, the growth [5] was 91.6% and the growth [6] was 56%. It also gave a growth [7] of 59.7%, a growth [8] of 84% and a growth [9] of 43.6%. The growth [10] was 40.1%.
`CN1C/C(=C\c2ccc(O)cc2O)c2[o+]c3cc(O)ccc3cc2C1` was tested, and the growth [1] was 46.5%, the growth [2] was 78% and the growth [3] was 39.9%. For the same molecule, the growth [4] was 63.6%, the growth [5] was 82.4% and the growth [6] was 71.9%. It also gave a growth [7] of 70.1%, a growth [8] of 117% and a growth [9] of 41.1%. The growth [10] was 37.8%.
Work on `Cc1ccc(CSc2nc(-c3ccc(F)cc3)c(C#N)c(=O)[nH]2)cc1` yielded a growth [1] of 103%, a growth [2] of 99.6% and a growth [3] of 102%. For the same molecule, the growth [4] was 96.2%, the growth [5] was 93.5% and the growth [6] was 100%. For the same molecule, the growth [7] was 92.5%, the growth [8] was 99.3% and the growth [9] was 94.7%. It also gave a growth [10] of 88.4%.
For `Cc1cc2nc3c4ccccc4n(CCO)c3nc2cc1C`, the growth [1] was 101%, the growth [2] was 84.5% and the growth [3] was 43.5%. For the same molecule, the growth [4] was 28.6%, the growth [5] was 165% and the growth [6] was -6.25% (active). For the same molecule, the growth [7] was 55.4%, the growth [8] was 61.6% and the growth [9] was 71.6%. The growth [10] was 78.4%.
Work on `COc1ccc2c(c1)N=C(C(=O)O)/C2=C/c1sc(Nc2ccc(O)cc2)nc1O` yielded a growth [1] of 81.6%, a growth [2] of 75.1% and a growth [3] of 80.9%. For the same molecule, the growth [4] was 49.4%, the growth [5] was 99.2% and the growth [6] was 82.2%. The growth [7] was 92.1%, the growth [8] was 98.2% and the growth [9] was 44.3%. The growth [10] was 43%.
For `O=C(Nc1ccc(I)cc1)Nc1nc2ccc([N+](=O)[O-])cc2s1`, the growth [1] was -91% (active), the growth [2] was -93% (active) and the growth [3] was -97.7% (active). The growth [4] was -100% (active), the growth [5] was -92% (active) and the growth [6] was -100% (active). For the same molecule, the growth [7] was -100% (active), the growth [8] was -91.6% (active) and the growth [9] was -81.1% (active). The growth [10] was -58.1% (active).
With `COc1ccc2nc(Nc3cccc(NC(=O)c4ccc(CN5CCN(C)CC5)c(C(F)(F)F)c4)c3)ccc2c1` the growth [1] was -98.3% (active), the growth [2] was -98% (active) and the growth [3] was -92.6% (active). For the same molecule, the growth [4] was -48.2% (active), the growth [5] was -44.4% (active) and the growth [6] was -94.8% (active). For the same molecule, the growth [7] was -33.7% (active), the growth [8] was -42.3% (active) and the growth [9] was -10.5% (active). The growth [10] was -44.6% (active).
Molecule `CCN1CCN(Cc2ccc(NC(=O)c3cccc(-n4cc(-c5ccc(NC(C)=O)nc5)nn4)c3)cc2C(F)(F)F)CC1` has a growth [1] of 106%, a growth [2] of 105% and a growth [3] of 95.9%. It also gave a growth [4] of 107%, a growth [5] of 149% and a growth [6] of 109%. The growth [7] was 88.9%, the growth [8] was 213% and the growth [9] was 39.2%. It also gave a growth [10] of 80.3%.
With `COc1ccc(C2NC(=S)NC(C)=C2C(=O)OC(C)C)cc1OC` (stereo not given) the growth [1] was 114%, the growth [2] was 97.9% and the growth [3] was 101%. For the same molecule, the growth [4] was 83.5%, the growth [5] was 106% and the growth [6] was 107%. It also gave a growth [7] of 97.4%, a growth [8] of 114% and a growth [9] of 95.9%. It also gave a growth [10] of 102%.
`COc1ccc2cc([C@H](C)C(=O)NCc3ccccc3)ccc2c1` showed a growth [1] of 31%, a growth [2] of 42.5% and a growth [3] of 33.5%. The growth [4] was 46.3%, the growth [5] was 65.7% and the growth [6] was 54.9%. The growth [7] was 34.7%, the growth [8] was 63.1% and the growth [9] was 31%. It also gave a growth [10] of 47%.
